Reference: the supplement of paper PMC12282887
± gives the standard deviation of the averaged measurements.

Columns and labels:
Assay in all cases: promoter activity interaction Z-score (Lux/OD deviation from empty-vector control); higher = stronger promoter induction by the compound
[1] = test system: E. coli BW25113 acrABp lux reporter
Outline: (§1)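 Wild-type E. coli BW25113 and three single-gene deletion strains, each carrying a low-copy luxCDABE promoter reporter, were grown at 37°C in 40 µl LB Lennox per well of a 384-well plate. Every compound was applied at four 1:2 dilutions in biological duplicates, and OD600 and luminescence were read every 30 min for 12 h. Integration covered 0–8 h for wild type and 1–9 h for deletion strains, and wells under 10% of the median growth value were removed. Scores are Z-transformed residuals of growth-normalised luminescence fitted against a control.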

[2] = test system: E. coli BW25113 micFp lux reporter
Outline: as §1

[3] = test system: E. coli BW25113 ompFp lux reporter
Outline: as §1

[4] = test system: E. coli BW25113 robp lux reporter
Outline: as §1

[5] = test system: E. coli BW25113 soxSp lux reporter
Outline: as §1

[6] = test system: E. coli BW25113 tolCp lux reporter
Outline: as §1

[7] = 21.6 µg/ml, genetic background: wild type
[8] = 21.6 µg/ml, genetic background: ΔmarA
[9] = 21.6 µg/ml, genetic background: Δrob
[10] = 21.6 µg/ml, genetic background: ΔsoxS
[11] = 43.2 µg/ml, genetic background: wild type
[12] = 43.2 µg/ml, genetic background: ΔmarA
[13] = 43.2 µg/ml, genetic background: Δrob
[14] = 43.2 µg/ml, genetic background: ΔsoxS
[15] = 86.4 µg/ml, genetic background: wild type
[16] = 86.4 µg/ml, genetic background: ΔmarA
[17] = 86.4 µg/ml, genetic background: Δrob
[18] = 86.4 µg/ml, genetic background: ΔsoxS
[19] = 172.7 µg/ml, genetic background: wild type
[20] = 172.7 µg/ml, genetic background: ΔmarA
[21] = 172.7 µg/ml, genetic background: Δrob
[22] = 172.7 µg/ml, genetic background: ΔsoxS

Question: Which “promoter activity interaction Z-score” value [1, 7] does the source give for COc1ccc2[nH]c([S+]([O-])Cc3ncc(C)c(OC)c3C)nc2c1 (stereo unspecified) [Omeprazole] here?
Answer: The value was -0.337 ± 0.014.

Question: And the “promoter activity interaction Z-score” value [1, 8]?
Answer: Its value is 0.346 ± 0.48.

Question: And the “promoter activity interaction Z-score” value [1, 9]?
Answer: Its value is -0.0504 ± 0.066.

Question: And the “promoter activity interaction Z-score” value [1, 10]?
Answer: The value was -0.13 ± 0.54.

Question: And the “promoter activity interaction Z-score” value [1, 11]?
Answer: Its value is -0.353 ± 0.082.

Question: And the “promoter activity interaction Z-score” value [1, 12]?
Answer: Its value is -0.358 ± 0.072.

Question: What about the “promoter activity interaction Z-score” value [1, 13] of the same molecule?
Answer: Its value is -0.105 ± 0.12.

Question: What about the “promoter activity interaction Z-score” value [1, 14] of the same molecule?
Answer: Its value is -0.0181 ± 0.095.

Question: What about the “promoter activity interaction Z-score” value [1, 15] of the same molecule?
Answer: The value was -0.362 ± 0.37.

Question: And the “promoter activity interaction Z-score” value [1, 16]?
Answer: The value was -0.395 ± 0.11.

Question: What about the “promoter activity interaction Z-score” value [1, 17] of the same molecule?
Answer: The value was -0.192 ± 0.19.

Question: And the “promoter activity interaction Z-score” value [1, 18]?
Answer: Its value is -0.303 ± 0.19.

Question: And the “promoter activity interaction Z-score” value [1, 19]?
Answer: Its value is -0.479 ± 0.43.

Question: And the “promoter activity interaction Z-score” value [1, 20]?
Answer: Its value is -0.193 ± 0.65.

Question: What about the “promoter activity interaction Z-score” value [1, 21] of the same molecule?
Answer: The value was -0.199 ± 0.17.

Question: What about the “promoter activity interaction Z-score” value [1, 22] of the same molecule?
Answer: Its value is -0.532 ± 0.35.

Question: And the “promoter activity interaction Z-score” value [2, 7]?
Answer: The value was -0.467 ± 0.1.

Question: And the “promoter activity interaction Z-score” value [2, 8]?
Answer: The value was -0.0778 ± 0.095.

Question: And the “promoter activity interaction Z-score” value [2, 9]?
Answer: The value was -0.00843 ± 0.2.

Question: What about the “promoter activity interaction Z-score” value [2, 10] of the same molecule?
Answer: The value was -0.201 ± 0.026.

Question: And the “promoter activity interaction Z-score” value [2, 11]?
Answer: The value was -0.228 ± 0.15.

Question: And the “promoter activity interaction Z-score” value [2, 12]?
Answer: Its value is -0.00184 ± 0.029.

Question: What about the “promoter activity interaction Z-score” value [2, 13] of the same molecule?
Answer: Its value is 0.0425 ± 0.23.

Question: What about the “promoter activity interaction Z-score” value [2, 14] of the same molecule?
Answer: The value was -0.0104 ± 0.033.

Question: What about the “promoter activity interaction Z-score” value [2, 15] of the same molecule?
Answer: Its value is -0.311 ± 0.11.

Question: What about the “promoter activity interaction Z-score” value [2, 16] of the same molecule?
Answer: Its value is 0.141 ± 0.0042.

Question: What about the “promoter activity interaction Z-score” value [2, 17] of the same molecule?
Answer: The value was 0.11 ± 0.088.

Question: And the “promoter activity interaction Z-score” value [2, 18]?
Answer: The value was 0.0651 ± 0.15.

Question: What about the “promoter activity interaction Z-score” value [2, 19] of the same molecule?
Answer: Its value is -0.637 ± 0.076.

Question: And the “promoter activity interaction Z-score” value [2, 20]?
Answer: The value was 0.0179 ± 0.059.

Question: And the “promoter activity interaction Z-score” value [2, 21]?
Answer: Its value is -0.0934 ± 0.045.

Question: And the “promoter activity interaction Z-score” value [2, 22]?
Answer: Its value is -0.467 ± 0.12.

Question: What about the “promoter activity interaction Z-score” value [3, 7] of the same molecule?
Answer: The value was -0.482 ± 0.29.

Question: And the “promoter activity interaction Z-score” value [3, 8]?
Answer: The value was -0.539 ± 0.12.

Question: What about the “promoter activity interaction Z-score” value [3, 9] of the same molecule?
Answer: The value was -0.476 ± 0.1.

Question: What about the “promoter activity interaction Z-score” value [3, 10] of the same molecule?
Answer: Its value is -0.299 ± 0.19.

Question: And the “promoter activity interaction Z-score” value [3, 11]?
Answer: Its value is -0.42 ± 0.17.

Question: What about the “promoter activity interaction Z-score” value [3, 12] of the same molecule?
Answer: The value was -0.516 ± 0.55.

Question: And the “promoter activity interaction Z-score” value [3, 13]?
Answer: Its value is -0.244 ± 0.2.

Question: And the “promoter activity interaction Z-score” value [3, 14]?
Answer: Its value is -0.555 ± 0.25.

Question: And the “promoter activity interaction Z-score” value [3, 15]?
Answer: The value was -1.02 ± 0.014.

Question: And the “promoter activity interaction Z-score” value [3, 16]?
Answer: Its value is -0.56 ± 0.35.

Question: And the “promoter activity interaction Z-score” value [3, 17]?
Answer: Its value is -0.352 ± 0.17.

Question: And the “promoter activity interaction Z-score” value [3, 18]?
Answer: The value was -0.773 ± 0.19.

Question: What about the “promoter activity interaction Z-score” value [3, 19] of the same molecule?
Answer: The value was -0.996 ± 0.11.

Question: What about the “promoter activity interaction Z-score” value [3, 20] of the same molecule?
Answer: Its value is -0.786 ± 0.12.

Question: And the “promoter activity interaction Z-score” value [3, 21]?
Answer: The value was -1.14 ± 0.44.

Question: What about the “promoter activity interaction Z-score” value [3, 22] of the same molecule?
Answer: Its value is -1.41 ± 0.14.

Question: What about the “promoter activity interaction Z-score” value [4, 7] of the same molecule?
Answer: Its value is -0.44 ± 0.32.

Question: And the “promoter activity interaction Z-score” value [4, 8]?
Answer: The value was -0.171 ± 0.43.

Question: What about the “promoter activity interaction Z-score” value [4, 9] of the same molecule?
Answer: The value was -0.295 ± 0.01.

Question: And the “promoter activity interaction Z-score” value [4, 10]?
Answer: The value was 0.394 ± 0.34.

Question: What about the “promoter activity interaction Z-score” value [4, 11] of the same molecule?
Answer: Its value is 0.141 ± 0.33.

Question: What about the “promoter activity interaction Z-score” value [4, 12] of the same molecule?
Answer: The value was 0.325 ± 0.23.

Question: What about the “promoter activity interaction Z-score” value [4, 13] of the same molecule?
Answer: Its value is -0.173 ± 0.37.

Question: And the “promoter activity interaction Z-score” value [4, 14]?
Answer: Its value is 0.145 ± 0.46.

Question: What about the “promoter activity interaction Z-score” value [4, 15] of the same molecule?
Answer: Its value is -0.722 ± 0.046.

Question: And the “promoter activity interaction Z-score” value [4, 16]?
Answer: Its value is 0.298 ± 0.23.

Question: What about the “promoter activity interaction Z-score” value [4, 17] of the same molecule?
Answer: Its value is -0.445 ± 0.32.

Question: And the “promoter activity interaction Z-score” value [4, 18]?
Answer: Its value is -0.519 ± 0.64.

Question: And the “promoter activity interaction Z-score” value [4, 19]?
Answer: The value was -0.656 ± 0.28.

Question: And the “promoter activity interaction Z-score” value [4, 20]?
Answer: Its value is -0.167 ± 0.31.

Question: What about the “promoter activity interaction Z-score” value [4, 21] of the same molecule?
Answer: The value was -0.507 ± 0.035.

Question: What about the “promoter activity interaction Z-score” value [4, 22] of the same molecule?
Answer: The value was -0.379 ± 0.46.

Question: And the “promoter activity interaction Z-score” value [5, 7]?
Answer: The value was -0.231 ± 0.11.

Question: What about the “promoter activity interaction Z-score” value [5, 8] of the same molecule?
Answer: Its value is -0.202 ± 0.05.

Question: What about the “promoter activity interaction Z-score” value [5, 9] of the same molecule?
Answer: The value was -0.257 ± 0.062.

Question: And the “promoter activity interaction Z-score” value [5, 10]?
Answer: Its value is -0.178 ± 0.32.

Question: What about the “promoter activity interaction Z-score” value [5, 11] of the same molecule?
Answer: Its value is -0.256 ± 0.0098.

Question: What about the “promoter activity interaction Z-score” value [5, 12] of the same molecule?
Answer: The value was -0.206 ± 0.022.

Question: And the “promoter activity interaction Z-score” value [5, 13]?
Answer: The value was -0.175 ± 0.12.

Question: What about the “promoter activity interaction Z-score” value [5, 14] of the same molecule?
Answer: The value was -0.281 ± 0.054.

Question: What about the “promoter activity interaction Z-score” value [5, 15] of the same molecule?
Answer: The value was -0.301 ± 0.081.

Question: What about the “promoter activity interaction Z-score” value [5, 16] of the same molecule?
Answer: Its value is -0.305 ± 0.1.

Question: What about the “promoter activity interaction Z-score” value [5, 17] of the same molecule?
Answer: The value was -0.0539 ± 0.1.

Question: And the “promoter activity interaction Z-score” value [5, 18]?
Answer: The value was -0.344 ± 0.12.

Question: And the “promoter activity interaction Z-score” value [5, 19]?
Answer: Its value is -0.333 ± 0.024.

Question: What about the “promoter activity interaction Z-score” value [5, 20] of the same molecule?
Answer: The value was -0.374 ± 0.013.

Question: What about the “promoter activity interaction Z-score” value [5, 21] of the same molecule?
Answer: Its value is -0.226 ± 0.14.

Question: And the “promoter activity interaction Z-score” value [5, 22]?
Answer: Its value is -0.806 ± 0.14.

Question: And the “promoter activity interaction Z-score” value [6, 7]?
Answer: Its value is -0.0562 ± 0.63.

Question: What about the “promoter activity interaction Z-score” value [6, 8] of the same molecule?
Answer: The value was -0.81 ± 0.13.

Question: And the “promoter activity interaction Z-score” value [6, 9]?
Answer: The value was -0.978 ± 0.82.

Question: And the “promoter activity interaction Z-score” value [6, 10]?
Answer: Its value is -0.661 ± 0.85.

Question: What about the “promoter activity interaction Z-score” value [6, 11] of the same molecule?
Answer: The value was 0.122 ± 0.9.

Question: What about the “promoter activity interaction Z-score” value [6, 12] of the same molecule?
Answer: The value was -0.409 ± 0.93.

Question: And the “promoter activity interaction Z-score” value [6, 13]?
Answer: The value was -0.642 ± 0.94.

Question: What about the “promoter activity interaction Z-score” value [6, 14] of the same molecule?
Answer: The value was 0.332 ± 0.16.

Question: And the “promoter activity interaction Z-score” value [6, 15]?
Answer: Its value is -0.33 ± 0.54.

Question: What about the “promoter activity interaction Z-score” value [6, 16] of the same molecule?
Answer: The value was 0.11 ± 0.23.

Question: And the “promoter activity interaction Z-score” value [6, 17]?
Answer: Its value is 0.71 ± 0.025.

Question: And the “promoter activity interaction Z-score” value [6, 18]?
Answer: Its value is 0.0744 ± 0.91.

Question: And the “promoter activity interaction Z-score” value [6, 19]?
Answer: Its value is 0.169 ± 0.58.

Question: And the “promoter activity interaction Z-score” value [6, 20]?
Answer: Its value is -0.0827 ± 1.5.

Question: What about the “promoter activity interaction Z-score” value [6, 21] of the same molecule?
Answer: Its value is 0.0999 ± 0.066.

Question: And the “promoter activity interaction Z-score” value [6, 22]?
Answer: Its value is -0.969 ± 0.63.
